Screening data (PubChem BioAssay)
Rows were chosen to be rich in hits. Some 2.3% of all compounds tested hit in one or more screens of this group.
M1 PAM = potentiates human M1 receptor response to acetylcholine. CHO-K1 hM1, Fluo-8 calcium fluorescence, ACh EC20; 0% = ACh EC20, 100% = maximal ACh. activation, % at 3 µM. 360,000 tested, 0.088% active; in the data active means activation above about 19%, passing the limit was not always enough
Target sequence (P11229 whole entry, looked up): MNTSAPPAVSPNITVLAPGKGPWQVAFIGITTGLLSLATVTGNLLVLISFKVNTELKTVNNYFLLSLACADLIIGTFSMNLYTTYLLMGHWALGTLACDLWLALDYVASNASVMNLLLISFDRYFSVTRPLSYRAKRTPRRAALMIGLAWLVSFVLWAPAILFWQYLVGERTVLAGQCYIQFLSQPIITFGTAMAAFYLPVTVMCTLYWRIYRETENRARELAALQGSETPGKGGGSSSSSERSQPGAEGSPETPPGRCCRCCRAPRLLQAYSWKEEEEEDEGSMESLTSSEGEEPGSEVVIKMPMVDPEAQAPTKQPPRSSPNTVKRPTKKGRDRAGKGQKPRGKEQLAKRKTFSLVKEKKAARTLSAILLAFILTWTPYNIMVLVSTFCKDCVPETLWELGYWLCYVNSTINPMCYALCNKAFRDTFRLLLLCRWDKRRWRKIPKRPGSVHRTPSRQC
M1 ag parental = nonselective activator or artifact in parental CHO-K1 cells; Fluo-8 calcium fluorescence; scaled to maximal ATP response, vehicle zero; activation, % at 3 µM; 360,000 tested, 0.48% active; AID 602248; in the data active means activation above about 15%;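 further: untransfected CHO-K1 host cells lacking M1 receptor as counterscreen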
CHRM1 agonist = human M1 muscarinic receptor agonism | CHO-K1 hM1, Fluo-8 calcium fluorescence, agonist mode; 0% DMSO, 100% acetylcholine EC100 | 360,000 tested, 0.33% active | activation, % at 3 µM | P11229;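 active means activation above the run's mean compound activation plus 3 SD, cut at about 16% in these data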;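 further: peak over basal fluorescence ratio within a 140 s kinetic read after compound addition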
CHO-K1 Ca PAM = nonselective activator or artifact in parental CHO-K1 calcium assay; ATP EC20, Fluo-8 calcium fluorescence; 0% at ATP EC20, 100% at ATP max; activation, % at 3 µM; 360,000 tested, 0.02% active; AID 602247;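 active means activation above the run cutoff, the mean activation of all test compounds plus 3 SD, cut at about 40% in these data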;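 further: peak over basal fluorescence ratio in a 140 s read after ATP addition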
CHRM1 antagonist = blocks human M1 muscarinic receptor | P11229 | CHO-K1 hM1, Fluo-8 calcium fluorescence, ACh EC80 antagonist | inhibition, % at 3 µM | 360,000 tested, 1.3% active | AID 588852;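 active means percent inhibition above its own plate's cutoff, namely the mean of that plate's compound wells plus 3 SD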;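 further: peak over basal fluorescence ratio during 140 s after agonist addition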
CHO-K1 Ca antag = counter-screen for M1 antagonists: effect in parental CHO-K1 cells; 360,000 tested, 0.6% active; AID 602250; inhibition, % at 3 µM; ATP-induced calcium, Fluo-8 fluorescence;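 active means inhibition above a per-plate cutoff, the plate's mean sample inhibition plus 3 SD, cut at about 24% in these data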
Each line names hits and unclear results; the compound was inactive in the other large screens; ! = not confirmed by another sample.

CCCn1nnc(NC(=O)/C=C/c2ccc(C(C)C)cc2)n1	CHO-K1 Ca antag 60.2
O=C(CCN1C(=O)/C(=C\c2ccccc2)SC1=S)N1CCCCC1	M1 ag parental 15.1
CC1CCN(Cc2ccc(NC(=O)C3CCN(c4nnc(-n5cccc5)s4)CC3)cc2)CC1	CHRM1 antagonist 97
COc1ccc(NC(=O)Nc2ccc3c(c2)N(C)C(=O)CS3)cc1Cl	CHO-K1 Ca antag 28.1
CCCc1nc(NCc2ccccn2)c2nnn(Cc3ccccc3F)c2n1	CHO-K1 Ca antag 30.2
CNC[C@@H]1Oc2cc(Br)ccc2S(=O)(=O)N([C@H](C)CO)C[C@@H]1C	none
CN1CCN(c2ccc(NC(=S)NC(=O)c3cccc4c(Br)cccc34)cc2)CC1	none
O=C(Nc1ccc(S(=O)(=O)N2CCc3ccccc3C2)cc1)C1CCCO1 (stereo not given)	none
CC(C)C(NC(=O)OCc1ccccc1)C(=O)NC(Cc1ccc(O)cc1)C(=O)O (stereo not given)	none
Cc1ccc(C)c(N2CCN(C(=O)C3CCCN(S(=O)(=O)c4cnc[nH]4)C3)CC2)c1 (stereo not given)	none
OC(CC#CCN1CCCCC1)(c1ccccc1)c1ccccc1	CHRM1 antagonist 97
CC1c2ccccc2-c2ccccc2N1C (stereo not given)	none
O=C(NCC(=O)N1CC=C(c2ccccc2)CC1)c1ccc(F)cc1	none
COc1cccc(C2c3cc4c(cc3OC(N3CCOCC3)C2C)OCO4)c1O (stereo not given)	none
CN(c1cccc(NC(=O)Nc2cccc(Cl)c2)c1)S(C)(=O)=O	M1 ag parental 18
CCOc1ccccc1-c1c2cc(O)c(=O)cc-2oc2cc(O)c(O)cc12	M1 ag parental 16.6, CHRM1 agonist 17.5
CCCCCCCCCCOC(=O)Cn1c(COc2ccc(OC)cc2)[n+](C)c2ccccc21	CHRM1 antagonist 41.5!
COc1ccccc1N1CCN(C(=O)c2oc3c(c2C)C(=O)CC(C)(C)C3)CC1	CHO-K1 Ca antag 28.4
COCCn1c(CN2CCN(c3ccc(OC)cc3)CC2)nc2c1c(=O)n(C)c(=O)n2C	none
CC(C)(C)OC(=O)NCc1ccc(NC(=O)c2nc[nH]c2C(=O)NCCNC(=O)c2[nH]cnc2C(=O)Nc2ccc(CNC(=O)OC(C)(C)C)cc2)cc1	none
C[C@H](CO)N1C[C@H](C)[C@@H](CN(C)CC2CC2)Oc2c(NC(=O)C3CC3)cccc2C1=O	none
Cc1ccc2c(c1)[C@H]1[C@H](CO2)[C@H](c2ccccc2)[C@]2(C)C(=O)Nc3cc(F)c(F)cc3C(=O)N12	CHRM1 antagonist 41.5
COc1ccc(-n2nnnc2C(c2ccccc2)N2CCN(C/C=C/c3ccccc3)CC2)cc1 (stereo not given)	CHRM1 antagonist 68
Cc1noc(C)c1NC(=O)N(C)C[C@H]1OCc2cn(nn2)CCCC(=O)N([C@@H](C)CO)C[C@@H]1C	none
CC(=O)c1ccc(OCc2nnn(CC(=O)NS(=O)(=O)c3ccc(C)cc3)c2-c2ccccc2)cc1	none
CCOC(=O)c1c(C)[nH]c(C(=O)COC(=O)c2ccccc2NC(=O)c2ccco2)c1C	CHO-K1 Ca antag 32.2
O=C(c1ccc(Cl)c(S(=O)(=O)NCc2cccnc2)c1)N1CCCC1	none
Cc1ccc(C(=O)OCC(=O)Nc2cccc(S(=O)(=O)N3CCCCC3)c2)s1	none
O=C(Nc1cc(Cl)ccc1N1CCOCC1)c1cccnc1Cl	none
COc1ccc(C(CNC(=O)c2cccc(NS(=O)(=O)c3ccccc3)c2)N(C)C)cc1 (stereo not given)	CHRM1 antagonist 48
COc1ccc(S(=O)(=O)Nc2ccc(N3CCOCC3)cc2)cc1	none
Cc1ccc(N2C(=O)c3cccc4c(N)ccc(c34)C2=O)c2cccnc12	M1 ag parental 22.6, CHRM1 agonist 29.0
NC(=O)c1cc(-c2ccccc2)sc1NC(=O)CN1CCCCC1	CHO-K1 Ca antag 25
CN1CCN(c2nc(-c3ccco3)cc(C(F)(F)F)n2)CC1	CHRM1 antagonist 60
Cc1ccc2c(c1)nc(-n1nc(C)cc1C)c1nnnn12	none
CCn1c(SCc2ccc(C(=O)Nc3cc(C)cc(C)c3)cc2)nnc1-c1ccncc1	CHRM1 antagonist 31
